# Data as given in PubChem BioAssay (EPA / NIEHS).
# Inconclusive results are not listed. Calls of active or inactive are those of the source. Rule for the calls, unless noted: active = hit-call score of the fitted dose curve at least 0.9, where 1 is the maximum; inactive = score below 0.9.
# What was measured:
# [1] = CCTE_Padilla_ZF_Score.General: CCTE's 144 Hour Post-fertilization zebrafish Assay Score for General Malformation, Padilla Lab (AID 2284411)
# Method in brief: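 Malformation, death and hatching were scored at 6 dpf by two blinded observers under a stereo microscope. Embryos were dosed singly from 6-8 hpf in sealed plates of 10% Hanks' at 26C and rinsed on 5 dpf; DMSO baseline.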
# [2] = CCTE_Padilla_ZF_Score.Swim_bladder: CCTE's 144 Hour Post-fertilization zebrafish Assay Score for Swim Bladder Malformation, Padilla Lab (AID 2284408)
# Method in brief: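 Swim bladder inflation scored at 6 dpf by two blinded observers under a stereo microscope. Exposure ran from 6–8 hpf in sealed wells of 10% Hanks' at 26C, with rinsing at 5 dpf; DMSO served as baseline.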
# [3] = CCTE_Padilla_ZF_Score.Position: CCTE's 144 Hour Post-fertilization zebrafish Assay Score for Position, Padilla Lab (AID 2284409)
# Method in brief: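 Wild-type zebrafish embryos (with chorions) exposed singly from 6–8 hpf in sealed wells of Hanks' solution at 26C, rinsed at 5 dpf. At 6 dpf, blinded assessors scored abnormal water-column position by brightfield stereomicroscopy, relative to DMSO.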
# [4] = CCTE_Padilla_ZF_Score.Living: CCTE's 144 Hour Post-fertilization zebrafish Assay Score for Viability, Padilla Lab (AID 2284410);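 note: larval death at 6 dpf judged by absent heartbeat or coagulation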
# Method in brief: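 Mortality at 6 dpf, judged as absent heartbeat or coagulation by two blinded observers, after sealed static exposure beginning at 6–8 hpf at 26C. Larvae were rinsed free of chemical at 5 dpf, and activity was fitted relative to DMSO.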
# [5] = CCTE_Padilla_ZF_Score.Tail: CCTE's 144 Hour Post-fertilization zebrafish Assay Score for Tail Malformation, Padilla Lab (AID 2284414)
# Method in brief: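 Tail malformations were scored at 6 dpf by two blinded assessors under a stereo microscope. Chorionated embryos had been exposed from 6-8 hpf in sealed wells of 10% Hanks' at 26 C, then rinsed free of chemical at 5 dpf.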
# [6] = CCTE_Padilla_ZF_Score.Blood_pooling: CCTE's 144 Hour Post-fertilization zebrafish Assay Score for Blood Pooling, Padilla Lab (AID 2284415)
# Method in brief: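 Blood pooling was scored at 6 dpf under a stereo microscope by two blinded assessors, fitted upward against DMSO. Single embryos were dosed at 6–8 hpf in 10% Hanks', kept sealed at 26C (14:10 h cycle) and rinsed at 5 dpf.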
# [7] = CCTE_Padilla_ZF_Score.Any: CCTE's 144 Hour Post-fertilization zebrafish Assay Score for Any Mortality or Malformation, Padilla Lab (AID 2284416)
# Method in brief: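 Wild-type zebrafish embryos with chorions, one per well in 10% Hanks' from 6–8 hpf, dosed in sealed plates at 26 C, 14:10 h light:dark; rinsed at 5 dpf; blinded scoring at 6 dpf for death or malformation, versus DMSO.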
# [8] = test system: SRY-box transcription factor 2 (SOX2) Protein Expression, Deisenroth Lab, SOX2 (gene 6657); assay: CCTE_Deisenroth_DEVTOX-GLR_Endo_SOX2: CCTE's DevTox GLR-Endo Assay Evaluation of SRY-box transcription factor 2 (SOX2) Protein Expression, Deisenroth Lab (AID 2284412; active = hit-call score of the fitted dose curve at least 0.9, where 1 is the maximum)
# Method in brief: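 Endpoint is percent SOX2-positive cells (SOX2+ count/total cells) minus 0.2% DMSO control, from high-content imaging of fixed, nuclear-stained RUES2-GLR cells. Dosing twice at 24 h intervals over 48 h differentiation, 1 nM–200 uM in 10 points.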
# [9] = test system: SRY-box transcription factor 17 (SOX17) Protein Expression, Deisenroth Lab, SOX17 (gene 64321); assay: CCTE_Deisenroth_DEVTOX-GLR_Endo_SOX17: CCTE's DevTox GLR-Endo Assay Evaluation of SRY-box transcription factor 17 (SOX17) Protein Expression, Deisenroth Lab (AID 2284413)
# Procedure: CCTE_Deisenroth_DEVTOX-GLR_Endo assay is a cell-based, multiplex-readout assay that uses RUES2-GLR, a human pluripotent cell line, with measurements taken at 48 hours after chemical dosing in a 384-well microplateCCTE_Deisenroth_DEVTOX-GLR_Endo_SOX17 is 1 of 4 assay components calculated from the CCTE_Deisenroth_DEVTOX-GLR_Endo assay and it measures the percentage of cells in an endoderm state. Using a type of inducible fluorescent protein reporter, gain-of-signal activity can be used to understand changes in gene expression with fluorescent microscopy. The percentage of SOX17+ cells are determined by calculating the number of SOX17+ cells divided by the cell count. To generalize the intended target to other relatable targets, this assay component is annotated to the transcription factor intended target family, where the subfamily is SRY-related HMG-box.Data from the assay component CCTE_Deisenroth_DEVTOX-GLR_Endo_SOX17 was analyzed as 1 assay endpoint. The endpoint is the percent change in SOX17+ cell population relative to the 0.2% DMSO control in the CCTE_Deisenroth_DEVTOX-GLR_Endo assay. This assay endpoint can be referred to as a primary readout since this assay has produced multiple assay endpoints where this one serves as a measure of endoderm differentiation.
# (§1) All assay protocols are aligned to the DevTox GLR-Endo assay workflow. […]
# [10] = test system: Brachyury (BRA) Protein Expression, TBXT (gene 6862); assay: CCTE_Deisenroth_DEVTOX-GLR_Endo_BRA: CCTE's DevTox GLR-Endo Assay Evaluation of Brachyury (BRA) Protein Expression, Deisenroth Lab (AID 2284417)
# Procedure: CCTE_Deisenroth_DEVTOX-GLR_Endo assay is a cell-based, multiplex-readout assay that uses RUES2-GLR, a human pluripotent cell line, with measurements taken at 48 hours after chemical dosing in a 384-well microplateCCTE_Deisenroth_DEVTOX-GLR_Endo_BRA is 1 of 4 assay components calculated from the CCTE_Deisenroth_DEVTOX-GLR_Endo assay and it measures the percentage of cells in an mesoderm state. Using a type of inducible fluorescent protein reporter, gain-of-signal activity can be used to understand changes in gene expression with fluorescent microscopy. The percentage of BRA+ cells are determined by calculating the number of BRA+ cells divided by the cell count. To generalize the intended target to other relatable targets, this assay component is annotated to the transcription factor intended target family, where the subfamily is T-box protein.Data from the assay component CCTE_Deisenroth_DEVTOX-GLR_Endo_BRA was analyzed as 1 assay endpoint. The endpoint is the percent BRA+ cell population minus the 0.2% DMSO control in the CCTE_Deisenroth_DEVTOX-GLR_Endo assay. Furthermore, this assay endpoint can be referred to as a secondary readout, because this assay has produced multiple assay endpoints where this one serves as a measure of mesoderm differentiation.
# as §1
compound,measurement,setting,value
CCCCCCCCCC(=O)OCC,outcome,[1],inactive
O=C(O)C(F)(F)C(F)(F)C(F)(F)C(F)(F)C(F)(F)C(F)(F)C(F)(F)C(F)F,outcome,[2],inactive
same,outcome,[3],inactive
same,outcome,[4],inactive
same,outcome,[1],inactive
same,outcome,[5],inactive
same,outcome,[6],inactive
same,AC50,[7],88.5 µM (active)
C=C(C)C(=O)OCCC(F)(F)C(F)(F)C(F)(F)C(F)(F)C(F)(F)C(F)(F)C(F)(F)C(F)(F)F,outcome,[2],inactive
same,outcome,[3],inactive
same,outcome,[4],inactive
same,outcome,[1],inactive
same,outcome,[5],inactive
same,outcome,[6],inactive
same,outcome,[7],inactive
CCCCCCCCCCCCS,outcome,[1],inactive
C=C(F)C(=O)OC(C(F)(F)F)C(F)(F)F,outcome,[2],inactive
same,outcome,[3],inactive
same,outcome,[4],inactive
same,outcome,[1],inactive
same,outcome,[5],inactive
same,outcome,[6],inactive
same,outcome,[7],inactive
O=C(O)C(F)(F)OC(F)(F)C(F)(F)OC(F)(F)C(F)(F)C(F)(F)C(F)(F)F,outcome,[2],inactive
same,outcome,[3],inactive
same,AC50,[4],81.2 µM (active)
same,AC50,[1],81.3 µM (active)
same,outcome,[5],inactive
same,outcome,[6],inactive
same,outcome,[7],inactive
CCC(=O)OC/C=C(\C)CCC=C(C)C,AC50,[1],27.3 µM (active)
CC(C)Cc1ccc(C(C)C(=O)O)cc1 (centres undefined),outcome,[8],inactive
same,outcome,[9],inactive
O=C(O)c1ccccc1O,outcome,[9],inactive
same,outcome,[10],inactive
CCOC(=O)C=Cc1ccccc1,outcome,[1],inactive
C=C1CC[C@H]2O[C@]2(C)CC[C@@H]2[C@@H]1CC2(C)C,AC50,[1],65.4 µM (active)
CC1=CC(C)C(C=O)C(C)C1 (centres undefined) (tested in a mixture with another compound),outcome,[1],inactive
O=S(=O)(O)C(F)(F)C(F)(F)OC(F)(F)C(F)(F)F,outcome,[2],inactive
same,outcome,[3],inactive
same,outcome,[4],inactive
same,outcome,[1],inactive
same,outcome,[5],inactive
same,outcome,[6],inactive
same,outcome,[7],inactive
OCC(F)(OC(F)(F)C(F)(OC(F)(F)C(F)(F)C(F)(F)F)C(F)(F)F)C(F)(F)F (centres undefined),outcome,[2],inactive
same,outcome,[3],inactive
same,AC50,[4],35.4 µM (active)
same,outcome,[1],inactive
same,outcome,[5],inactive
same,outcome,[6],inactive
same,AC50,[7],31.8 µM (active)
CC(=O)CCC=C(C)CCC=C(C)C,outcome,[1],inactive
CCOC(=O)CCCCCCCCC(=O)OCC,outcome,[1],inactive
